Screens as filed in PubChem BioAssay.
Many of the other results were omitted from the sample, so hits are more common in it than they were.
Tb PYK inh – T. brucei pyruvate kinase inhibition; actives 0.12% (n = 410,000); Potency, µM (titrated, usually from 76.8 µM), most hits filed as inhibitors; TbPYK enzyme, Kinase-Glo Plus ATP luminescence, 45 min; Q57TT1; further: nearly all actives have a fitted effect of over 50% in size
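Glycolytic pyruvate kinase of T. brucei was incubated with substrate, test compound and 130 uM ADP for 45 minutes at room temperature. Luminescent Kinase-Glo Plus signal was measured after 10 minutes.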
RE007 growth inh – less growth of the S. pombe RE007 Vpr strain | S. pombe RE007 Vpr strain, BacTiter-Glo ATP luminescence, 24 h | Potency, µM (doses to about 92.2 µM), actives largely listed as inhibitors | actives 0.21% (n = 360,000) | AID 651644; active means well fitted falling curve with a large enough effect; inconclusive means small, poorly fitted or top-dose-only effect; inactive means no such curve, though single readings can be large or run the other way; further: nearly all actives have a fitted effect of over 50% in size
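Fission yeast strain RE007, carrying one chromosomally integrated HIV-1 vpr copy, was seeded at OD 0.01 in PMG+AL medium with 23 nL pinned compound. After 24 h at 30 °C and 99% humidity, viability was read by BacTiter-Glo luminescence.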
FBPA Giardia inh – blocks Giardia fructose-bisphosphate aldolase activity | purified Giardia FBPA | actives 0.71% (n = 290,000) | Potency, µM (doses to about 59.6 µM), hits mostly inhibitors; further: nearly all actives have a fitted effect of over 55% in size
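Giardia FBPA (40 nM reagent) was preincubated 10 min at RT with compound (up to 57.5 uM final), then substrate plus GAPDH/TPI/NAD/arsenate coupling system with diaphorase/resazurin was added; resorufin fluorescence (525/598 nm) was read after 20 min.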
LmPK inhibitor – blocks Leishmania mexicana pyruvate kinase activity; Q27686; purified LmPK, Kinase-Glo ATP luminescence, 1 h; Potency, µM (highest dose often 57.5 µM), most hits filed as inhibitors; actives 0.37% (n = 290,000); AID 1721
Target sequence (Q27686 whole entry, looked up): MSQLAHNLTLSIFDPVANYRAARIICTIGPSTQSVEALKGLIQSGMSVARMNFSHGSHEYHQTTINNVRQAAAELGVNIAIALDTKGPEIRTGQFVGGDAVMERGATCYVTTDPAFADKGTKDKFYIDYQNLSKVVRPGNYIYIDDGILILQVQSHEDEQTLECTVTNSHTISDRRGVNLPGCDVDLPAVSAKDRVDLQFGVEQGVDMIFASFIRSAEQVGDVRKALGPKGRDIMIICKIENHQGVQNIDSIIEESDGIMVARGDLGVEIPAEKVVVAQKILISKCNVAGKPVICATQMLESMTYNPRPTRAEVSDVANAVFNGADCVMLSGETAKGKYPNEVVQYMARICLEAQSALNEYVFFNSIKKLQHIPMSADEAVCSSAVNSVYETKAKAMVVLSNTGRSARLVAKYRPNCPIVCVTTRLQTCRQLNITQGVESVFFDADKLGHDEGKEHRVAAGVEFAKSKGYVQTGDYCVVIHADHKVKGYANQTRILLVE
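Purified LmPK (0.1 nM) converted ADP (0.1 mM) to ATP with PEP (0.5 mM) in imidazole buffer pH 7.2 with KCl and MgCl2, 1 h at room temperature. ATP was read by Kinase-Glo luminescence; data normalized to uninhibited and no-enzyme controls.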
Cycloheximide cs – counter-screen hit for Shiga toxin inhibitors, cycloheximide. cell reporter, cycloheximide protein synthesis inhibition counterscreen. AID 2314. actives 12% (n = 300,000). max response, %; in the data active means max response mostly above about 13%, no sharp cut-off; inactive means mostly below about 14%; further: read at 38.3 µM for the half of the compounds with a filed dose
Shiga toxin inh – Shiga toxin inhibition | Vero cells, Shiga toxin protein synthesis inhibition reporter | inhibition, % at 38.7 µM | actives 9.2% (n = 290,000) | AID 2315; in the data active means inhibition mostly above about 28%, no sharp cut-off; inactive means mostly below about 43%
Of the large screens only hits and unclear results are named; the others gave an inactive call. Unless noted, the call rests on the fitted dose curve; in most records, active means well fitted curve in the direction sought with a large enough effect; inconclusive means small, poorly fitted or top-dose-only effect, or another doubt; inactive means no such curve, though single readings can be large; an effect the other way counts as inactive or inconclusive.

COC(=O)COc1ccc(-c2nccc(-c3ccccn3)n2)cc1	none
O=[N+]([O-])c1cc(C(F)(F)F)ccc1NCCOc1ccccc1	Cycloheximide cs 48, Shiga toxin inh 31
COc1ccc2oc(C(=O)c3ccccc3)c(N)c2c1	Cycloheximide cs 64.6, Shiga toxin inh 135.4 (no result: FBPA Giardia inh)
CC1Oc2ccccc2OC1C(=O)Nc1nccs1 (centres undefined)	Cycloheximide cs 18.3 (no result: FBPA Giardia inh)
Cc1[nH]c(N=Nc2ccccc2)nc1N=Nc1ccccc1	Shiga toxin inh 71
O=C(NCCc1ccccc1)c1ccc(NC(=O)c2cccnc2)cc1	Cycloheximide cs 23, Shiga toxin inh 37
O=C(Nc1ccc(Br)cc1)N1CCCC(O)C1 (centres undefined)	Cycloheximide cs 24
CCOC(=O)c1ccc(NC(=O)CCn2ccc(C)n2)cc1	none (no result: RE007 growth inh, FBPA Giardia inh, LmPK inhibitor, Cycloheximide cs, Shiga toxin inh)
NC(=O)NC(=O)CC1S/C(=N/N=C/c2ccccc2)NC1=O (centres undefined)	none
O=C(Cn1c(=O)n(-c2ccccc2)c(=O)c2ccc(C(=O)NCc3ccc4c(c3)OCO4)cc21)Nc1ccc(F)c(Cl)c1	none (no result: RE007 growth inh, FBPA Giardia inh, LmPK inhibitor, Cycloheximide cs, Shiga toxin inh)
N#CCSc1nnc(-c2ccc3c(c2)OCO3)o1	Cycloheximide cs 14, Shiga toxin inh 24
Clc1ccc(-c2nc(C3CCCCC3)no2)cc1	Cycloheximide cs 32, Shiga toxin inh 89
CCOc1ccccc1C(=O)N(Cc1ccco1)Cc1ccco1	none (no result: RE007 growth inh, FBPA Giardia inh, LmPK inhibitor, Cycloheximide cs, Shiga toxin inh)
Cc1cnc(NC(=O)c2ccco2)s1	LmPK inhibitor inconclusive, Cycloheximide cs 34.0, Shiga toxin inh 125.4
Nc1nc(SCC(=O)c2ccc(F)cc2)n[nH]1	none
CCOC(=O)c1ccc(NC(=O)c2c(C)nn(-c3ccc(F)cc3)c2-n2cccc2)cc1	none (no result: RE007 growth inh, FBPA Giardia inh, LmPK inhibitor, Cycloheximide cs, Shiga toxin inh)
O=C(NCc1ccccc1Cl)c1cnc2sc(N3CCOCC3)nn2c1=O	none (no result: RE007 growth inh, FBPA Giardia inh, LmPK inhibitor, Cycloheximide cs, Shiga toxin inh)
C=CCNC(=S)Nc1ccc2nc(C)c(C)nc2c1	FBPA Giardia inh inconclusive, Cycloheximide cs 27
O=C(C1CCC(Cn2c(=O)c3sccc3n(Cc3ccccc3F)c2=O)CC1)N1CCOCC1 (centres undefined)	none (no result: RE007 growth inh, FBPA Giardia inh, LmPK inhibitor, Cycloheximide cs, Shiga toxin inh)
CC(=O)n1c2ccccc2c2nc3ccccc3nc21	Cycloheximide cs 26 (no result: Shiga toxin inh)
COc1ccc(CNC(=O)c2cc3c(=O)n(C)c4ccccc4c3n2C)c(OC)c1	none (no result: RE007 growth inh, FBPA Giardia inh, LmPK inhibitor, Cycloheximide cs, Shiga toxin inh)
Nc1nc(SCC(=O)c2cc(F)ccc2F)n[nH]1	none
O=C(Nc1nccs1)c1ccc(-c2ccc(Cl)cc2)o1	Cycloheximide cs 51, Shiga toxin inh 94
Cc1ccc(SCC(=O)NNC(=O)c2cncc(Br)c2)cc1	none (no result: FBPA Giardia inh, LmPK inhibitor, Cycloheximide cs, Shiga toxin inh)
Cc1ccccc1Nc1nc(N)nc(CN(C)Cc2ccccc2Cl)n1	Cycloheximide cs 31
CCOc1ccc(NC(=O)CSc2nccn2C)cc1	Cycloheximide cs 41.8, Shiga toxin inh 48.2
CC(C)N(Cc1ccccc1)S(=O)(=O)c1ccc(N2CCCCS2(=O)=O)cc1	none (no result: RE007 growth inh, FBPA Giardia inh, LmPK inhibitor, Cycloheximide cs, Shiga toxin inh)
O=C(Nc1ccc(Br)cc1)N1CCCCCC1	Cycloheximide cs 55, Shiga toxin inh 98
N#C/C(=C\c1cccs1)C(=O)Nc1nccs1	Tb PYK inh inconclusive, LmPK inhibitor inconclusive, Cycloheximide cs 27.2, Shiga toxin inh 65.2
CCc1nc2cccnc2n1-c1ccc(CC(=O)Nc2ccc(C)cc2)cc1	none (no result: RE007 growth inh, FBPA Giardia inh, LmPK inhibitor, Cycloheximide cs, Shiga toxin inh)
O=C(CCN1CCc2ccccc2C1)c1ccc2c(c1)OCCO2	RE007 growth inh 7.9µM, Cycloheximide cs 51, Shiga toxin inh 95
c1ccc2c(N3CCNCC3)cccc2c1	none (no result: LmPK inhibitor, Cycloheximide cs, Shiga toxin inh)
Cc1ccc(S(=O)(=O)NCCc2nnc3ccc(SCc4cccc(F)c4)nn23)cc1	none (no result: RE007 growth inh, FBPA Giardia inh, LmPK inhibitor, Cycloheximide cs, Shiga toxin inh)
COc1cccc(NC(=O)CSC(N)=O)c1	Shiga toxin inh 35.7
CCc1c(C(=O)OCc2ccccc2)[nH]c(C)c1C	Cycloheximide cs 43, Shiga toxin inh 67
O=[N+]([O-])c1ccccc1OCCCN1CCc2ccccc2C1	FBPA Giardia inh inconclusive, Cycloheximide cs 9.9
O=C(NCCCSc1ccccc1)c1cccnc1	none (no result: FBPA Giardia inh)
O=c1c(-c2ccc(F)cc2)nc2cncnc2n1C1CC1	none (no result: RE007 growth inh, LmPK inhibitor, Cycloheximide cs, Shiga toxin inh)
Cc1ccc(Sc2ccc(N3CCC(C(=O)Nc4ccc(C)c(F)c4)CC3)nn2)cc1	none (no result: RE007 growth inh, FBPA Giardia inh, LmPK inhibitor, Cycloheximide cs, Shiga toxin inh)
COc1ccc2c(c1)O[C@@H](c1ccc3c(c1)OCO3)[C@H](OC(=O)N[C@H]1CCCc3ccccc31)C2=O	none (no result: Tb PYK inh, RE007 growth inh, LmPK inhibitor, Cycloheximide cs, Shiga toxin inh)
